From PubChem BioAssay
Calls of active or inactive are those of the source.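 The calls were made as follows, unless noted: active = visual image review flags a hit and inhibition of aggregation exceeds 20%; inconclusive = visual hit but inhibition at or below 20%; inactive = no hit on visual image review.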

Legend:
[1] = inhibitors of TNFa-induced NFkB p65 translocation, primary screen, imaging, HUVEC, MLSMR starter and 10KST1 sets (AID 438;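 active = inhibition above 20% together with a positive visual image hit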;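 also: compound added about 3h40 before a 20 min TNFalpha stimulation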;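 as to inhibition: signal is the nuclear over cytoplasmic p65 intensity ratio per well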); conditions: HUVEC TNFa-induced p65 nuclear translocation; cell count: measured here: nuclei count (cytotoxicity indicator), at 2.08 µM; inhibition: at 2 µM, stronger effect = higher value, 0% TNFa-plus-vehicle, 100% no-TNFa wells
[2] = inhibitors of mutant huntingtin aggregation, primary screen, imaging, exon1htt(103Q)mCFP cells, high-content imaging (AID 483); conditions: exon1htt(103Q)mCFP cell line, aggregate imaging, at 2 µM; inhibition of aggregation: stronger effect = higher value; nuclei count: measured here: cell count, toxicity;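 also: compound exposure lasted 3 days before fixation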;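 as to nuclei count: percent of the per-plate median nuclei count of sample wells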
[3] = inhibitors of E-selectin induction by TNFa, primary screen, imaging, HUVEC, immunofluorescence, MLSMR starter and 10KST1 sets (AID 487;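 active = visually confirmed hit in the image check and inhibition above 20%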;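 as to inhibition: signal is fraction of cell area covered by stained E-selectin grains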;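 as to nuclei count: 100% = median nuclei count of all wells on the same plate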); conditions: HUVEC TNFalpha-induced E-selectin immunofluorescence imaging, at 2 µM; inhibition: stronger effect = higher value; nuclei count: measured here: cell number, toxicity
[4] = target: Voltage-gated potassium channel subunit beta-2 (Rattus norvegicus) (UniProt P62483); assay: KvBeta enzyme negative modulators, primary screen, biochemical, NADPH fluorescence (AID 622;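 active = fluorescence slope higher than the sample average by over 3 SD, cut at about -0.22 in these data, passing the limit was not always enough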;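 also: slope of raw intensity against log time taken from 70 to 1610 s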); conditions: recombinant KvBeta, 4-cyanobenzaldehyde reduction, at 10 µM, stronger effect = higher value
[5] = target: Voltage-gated potassium channel subunit beta-2 (Rattus norvegicus) (UniProt P62483); assay: KvBeta positive modulators, primary screen, biochemical, NADPH fluorescence (AID 623;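 active = NADPH fluorescence slope more negative than the mean of all samples by about 3 SD, 99.7% confidence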;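 also: fluorescence intensity change per second fitted from 20 to 320 s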); conditions: Recombinant KvBeta, NADPH fluorescence decrease slope, 10 min; at 10 µM; stronger effect = lower value
[6] = target: Alpha-2C adrenergic receptor (Homo sapiens) (UniProt P18825); assay: modulators of alpha2C/GIRK thallium flux, primary screen, cell-based, HEK293 alpha2C/GIRK1/2 (AID 624;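 active = fluorescence slope after compound addition differing from the mean of all screened samples at 99.7% confidence, in either direction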;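 also: slope of fluorescence ratio to pre-addition baseline per second over 15 to 24 s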); conditions: thallium flux BTC fluorescence, at 10 µM, actives lie on both sides
[7] = inhibitors of Sendai virus-induced IRF3 signaling, primary screen, TLR/RLR signaling modifier project, cell-based, Sendai virus stimulus, luciferase, 10K MLSCN set (AID 602276;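 active = inhibition at or above 50% at 10 µM; inactive = inhibition below 50%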;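 also: firefly luciferase from ISG56 promoter only with Renilla not read in this screen; 0% = Sendai virus plus DMSO and 100% = medium plus DMSO without virus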); conditions: HEK293 RL24 IRF3 luciferase reporter, at 10 µM, stronger effect = higher value
[8] = inhibitors of poly I:C-induced TLR3 signaling, primary screen, cell-based, poly I:C stimulus, luciferase, 10K MLSCN set (AID 602277;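 active = inhibition of the reporter signal at or above 50%; inactive = inhibition below 50%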); conditions: HEK293-TLR3 RL24 IRF3 luciferase reporter, at 10 µM, stronger effect = higher value

Chain of Voltage-gated potassium channel subunit beta-2 (Rattus norvegicus) (P62483 whole entry, looked up): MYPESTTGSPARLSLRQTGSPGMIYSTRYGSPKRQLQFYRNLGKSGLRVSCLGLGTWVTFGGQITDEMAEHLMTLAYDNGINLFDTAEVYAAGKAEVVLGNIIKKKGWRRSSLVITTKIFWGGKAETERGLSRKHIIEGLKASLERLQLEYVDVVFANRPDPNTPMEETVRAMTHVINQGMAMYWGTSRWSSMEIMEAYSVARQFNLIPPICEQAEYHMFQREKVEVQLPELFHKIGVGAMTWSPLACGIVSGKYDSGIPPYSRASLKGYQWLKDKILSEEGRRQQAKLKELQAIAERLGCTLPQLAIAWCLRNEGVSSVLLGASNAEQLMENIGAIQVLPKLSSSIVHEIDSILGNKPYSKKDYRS
Chain of Alpha-2C adrenergic receptor (Homo sapiens) (P18825 whole entry, looked up): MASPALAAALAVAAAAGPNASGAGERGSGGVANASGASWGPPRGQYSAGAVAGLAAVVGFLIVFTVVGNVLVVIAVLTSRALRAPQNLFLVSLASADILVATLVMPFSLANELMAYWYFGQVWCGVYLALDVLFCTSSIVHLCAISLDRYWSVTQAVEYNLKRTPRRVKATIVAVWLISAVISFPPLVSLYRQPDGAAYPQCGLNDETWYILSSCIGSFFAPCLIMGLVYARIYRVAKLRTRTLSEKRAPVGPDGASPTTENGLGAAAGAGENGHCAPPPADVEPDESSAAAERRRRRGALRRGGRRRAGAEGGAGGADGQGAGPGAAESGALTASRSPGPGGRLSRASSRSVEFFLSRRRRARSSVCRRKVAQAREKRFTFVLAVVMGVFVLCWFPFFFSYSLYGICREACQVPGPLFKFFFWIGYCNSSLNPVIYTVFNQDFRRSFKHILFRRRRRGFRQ

SMILES	cell count [1]	inhibition [1]	inhibition of aggregation [2]	nuclei count [2] [%]	inhibition [3]	nuclei count [3] [%]	fluorescence slope [4]	NADPH fluorescence slope [5]	slope [6]	inhibition [7]	inhibition [8]
Cc1cc2c(c(=O)n1C)C(Cc1ccccc1)C(C#N)=C(N)O2 (stereo not drawn)	620	-20.7% (inactive)	24.9% (inactive)	99.1	-61.8% (inactive)	117	-0.322 (inactive)	-3.8e-05 (inactive)	0.00445 (inactive)	9.72% (inactive)	14.5% (inactive)
O=C(CSc1nc(O)cc(=O)n1-c1ccccc1)N1CCCCC1	635	-8.1% (inactive)	-16.4% (inactive)	103	-85.5% (inactive)	109	-0.536 (inactive)	-5.1e-05 (inactive)	0.00543 (inactive)	12.3% (inactive)	21% (inactive)
O=C(NCC1CCCO1)c1ccc(N2CCCCC2)nc1 (stereo not drawn)	684	-11.2% (inactive)	1.5% (inactive)	99.7	-30.2% (inactive)	107	-0.314 (inactive)	2.7e-06 (inactive)	0.00663 (inactive)	-7.44% (inactive)	-103% (inactive)
O=C(Nc1ccon1)c1cc(-c2ccccc2)nc2ccccc12	364	-8% (inactive)	22.5% (inactive)	98.4	-48.5% (inactive)	116	-0.286 (inactive)	-6.3e-05 (inactive)	0.00497 (inactive)	-24.1% (inactive)	99.8% (active)
Cc1cc(N2CCN(C)CC2)nc(N2CCOCC2)n1	692	-9.4% (inactive)	-6.8% (inactive)	125	-24.5% (inactive)	109	-0.425 (inactive)	-4.1e-05 (inactive)	0.00311 (inactive)	-2.65% (inactive)	25.9% (inactive)
CC(=O)Nc1ccccc1OCc1nnc(-c2cccs2)o1	392	4.8% (inactive)	-8.8% (inactive)	92.5	-266% (inactive)	104	-0.612 (inactive)	2e-06 (inactive)	0.00944 (inactive)	-27% (inactive)	-28.6% (inactive)
COc1cccc(NC(=O)N2CCC(N3CCCCC3)CC2)c1	369	5.2% (inactive)	7.2% (inactive)	105	-124% (inactive)	119	-0.582 (inactive)	2.5e-05 (inactive)	0.00728 (inactive)	15.9% (inactive)	26.1% (inactive)
O=C(OCC#CCSc1nnc(-c2ccncc2)o1)c1cccs1	513	5.2% (inactive)	-4.1% (inactive)	104	-19.4% (inactive)	102	-0.426 (inactive)	-2e-05 (inactive)	0.00642 (inactive)	1.96% (inactive)	24.8% (inactive)
Clc1ccc(OCCCn2cncn2)cc1Cl	432	3.4% (inactive)	21.2% (inactive)	99.2	7.8% (inactive)	94.7	-0.523 (inactive)	5.3e-06 (inactive)	0.00702 (inactive)	10.6% (inactive)	-19.6% (inactive)
CCCC(=O)n1nc(-c2ccc(OC)cc2)nc1N	239	-3.7% (inactive)	17.1% (inactive)	80	-20.1% (inactive)	77	-0.483 (inactive)	-4.3e-05 (inactive)	0.00574 (inactive)	12.9% (inactive)	14.6% (inactive)
Cc1ccc(C)n1-n1c(C)nc2sc(-c3ccccc3)cc2c1=O	419	-0.6% (inactive)	-8.2% (inactive)	85.3	-143% (inactive)	109	-0.363 (inactive)	3.8e-06 (inactive)	0.00611 (inactive)	-68% (inactive)	-272% (inactive)
Cc1cc(NC(=O)C23CCC(C)(C(=O)O2)C3(C)C)no1 (stereo not drawn)	406	4% (inactive)	14.4% (inactive)	80.2	-22.3% (inactive)	111	-0.612 (inactive)	-1.5e-06 (inactive)	0.00569 (inactive)	4.18% (inactive)	10.3% (inactive)
Cc1cc(Cl)ccc1NC(=O)CSc1nnc(Cc2cccs2)n1Cc1ccco1	270	-4.3% (inactive)	27.5% (inactive)	74.6	-32.8% (inactive)	102	-0.494 (inactive)	-5e-05 (inactive)	0.00645 (inactive)	17.4% (inactive)	32.2% (inactive)
O=C(NC1CCCCC1)N(Cc1ccc(F)cc1)Cc1nc2ccccc2c(=O)[nH]1	348	1.1% (inactive)	-22.3% (inactive)	96.5	-71.7% (inactive)	99	-0.333 (inactive)	3.6e-06 (inactive)	0.0032 (inactive)	21% (inactive)	29% (inactive)
CCOc1ccc(N(CC(=O)NC2CCCC(C)C2C)S(=O)(=O)c2c(C)noc2C)cc1 (stereo not drawn)	872	4% (inactive)	20.7% (inactive)	131	-33.2% (inactive)	111	-0.612 (inactive)	7.5e-06 (inactive)	0.00653 (inactive)	1.67% (inactive)	38.3% (inactive)
CCOC(=O)N1CCC(NC(=O)Cc2ccc(-n3c(=O)[nH]c4ccccc4c3=O)cc2)CC1	753	-5.8% (inactive)	-8.3% (inactive)	112	-35.8% (inactive)	115	-0.527 (inactive)	-1.5e-05 (inactive)	0.00585 (inactive)	0.617% (inactive)	-10.4% (inactive)
Cc1ccc(S(=O)(=O)N2CCCC(c3nnc4n3-c3ccccc3SC4)C2)cc1 (stereo not drawn)	431	3.4% (inactive)	4.2% (inactive)	95.7	-34% (inactive)	103	-0.67 (inactive)	-3.6e-05 (inactive)	0.00342 (inactive)	16.2% (inactive)	19.1% (inactive)
CCC(=O)c1cc(F)c(N2CCN(C(=O)c3ccco3)CC2)cc1C	611	-1.3% (inactive)	-12.2% (inactive)	128	-10.1% (inactive)	104	-0.519 (inactive)	-4.1e-05 (inactive)	0.00579 (inactive)	1.51% (inactive)	-21.1% (inactive)
Cc1noc(/C=C/N(C)C)c1S(=O)(=O)N1CCCC(C(=O)N2CCCCC2)C1 (stereo not drawn)	709	9.1% (inactive)	-0.1% (inactive)	80.5	-79.5% (inactive)	117	-0.516 (inactive)	-3.8e-05 (inactive)	0.00526 (inactive)	7.18% (inactive)	28.7% (inactive)
CC1Cc2ccccc2N1C(=O)CSc1nnc2n1C(C)(C)Cc1ccccc1-2 (stereo not drawn)	247	-0.2% (inactive)	21.8% (inactive)	84.2	5.5% (inactive)	69.7	-0.434 (inactive)	2.5e-05 (inactive)	0.00483 (inactive)	5.38% (inactive)	-63.7% (inactive)
Nc1nc2n(n1)C(c1cccc(Cl)c1)CC(c1ccc(F)cc1)N2 (stereo not drawn)	678	-12.4% (inactive)	-13.4% (inactive)	100	-13.6% (inactive)	106	-0.42 (inactive)	-3.8e-05 (inactive)	0.00636 (inactive)	11.8% (inactive)	25.8% (inactive)
N#Cc1cnn(Cc2ccc(Cl)cc2)c1N	628	4.5% (inactive)	-3.8% (inactive)	110	-28.9% (inactive)	91.4	-0.466 (inactive)	-5.6e-05 (inactive)	0.00625 (inactive)	7.9% (inactive)	25.7% (inactive)
COc1ccc(-n2nc(C(=O)NCC(=O)NCC3CCCO3)c3ccccc3c2=O)cc1 (stereo not drawn)	355	-1.7% (inactive)	13.1% (inactive)	91.3	-15.9% (inactive)	100	-0.435 (inactive)	-1.9e-05 (inactive)	0.0067 (inactive)	16.2% (inactive)	23.6% (inactive)
CCCSc1nnc2nc3c(nn12)c1ccccc1n3C	572	4.4% (inactive)	-6.3% (inactive)	109	5.3% (inactive)	107	-0.519 (inactive)	-6.9e-05 (inactive)	0.0026 (inactive)	5.91% (inactive)	27.8% (inactive)
O=C(NCCCN1CCCC1=O)C1CCN(S(=O)(=O)N2CCOCC2)CC1	195	25.3% (active)	17.1% (inactive)	94.9	27.7% (inactive)	81.9	-0.362 (inactive)	-4.9e-05 (inactive)	0.00575 (inactive)	-12.7% (inactive)	-7.16% (inactive)
Cc1ccc(S(=O)(=O)Cn2nnnc2CN(Cc2ccco2)Cc2cccs2)cc1	324	-1.6% (inactive)	6.8% (inactive)	108	-85.1% (inactive)	133	-0.594 (inactive)	-4.2e-05 (inactive)	0.00355 (inactive)	7.14% (inactive)	6.8% (inactive)
COc1ccc(OCC(=O)Nc2ccc(N3CCOCC3)c(Cl)c2)cc1	651	7.5% (inactive)	-18.9% (inactive)	101	-144% (inactive)	109	-0.488 (inactive)	-1.5e-05 (inactive)	0.00692 (inactive)	10.5% (inactive)	5.62% (inactive)
O=C(O)CCCc1nc(-c2ccccc2)no1	726	-1.7% (inactive)	-4.5% (inactive)	91.6	22.1% (inactive)	108	-0.447 (inactive)	1.4e-05 (inactive)	0.00583 (inactive)	16.6% (inactive)	20.7% (inactive)
